This passage reports Euclidean distance results from the supplement of paper PMC10127200.

In this assay the test system is OVCAR4. Kind of assay: Euclidean distance of Cell Painting phenotypic profile (signed KS, 77 features) to DMSO centroid (dimensionless distance); 5 or 10 uM (library dependent); higher = stronger phenotypic change vs DMSO (phenoactivity). The conditions noted are these: 48 h. In a few lines:
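Five cancer lines, together with a healthy fibroblast line, received library compounds for 48 h at a library-dependent 10 or 5 uM and 0.1% DMSO final. Harmony then derived 77 features from confocal 20X images (9 fields/well) of the stained cells, scoring each as a signed Kolmogorov-Smirnov statistic against same-plate vehicle wells. After plate-position correction, correlation weighting and replicate averaging at the top dose, phenoactivity was taken as each profile's Euclidean distance to the median vehicle profile.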
`C#C[C@]1(O)CC[C@H]2[C@@H]3CCc4cc(O)ccc4[C@H]3CC[C@@]21C` [Ethinyl Estradiol] yielded an Euclidean distance of 1.82. The result for `C=CC(=O)Nc1cc(Nc2nccc(-c3cn(C4CC4)c4ccccc34)n2)c(OC)cc1N(C)CCN(C)C` reads 1.92.

As to `COC(=O)Nc1nc2cc(C(=O)c3cccs3)ccc2[nH]1` [Nocodazole], the Euclidean distance was 3.08. Take `O=C(O)CCc1nc(-c2ccccc2)c(-c2ccccc2)o1` [Oxaprozin]: the Euclidean distance amounted to 1.28.

As for `CC(C)N(CC[C@H](c1ccccc1)c1cc(CO)ccc1O)C(C)C`, the Euclidean distance stood at 1.05.
